Results taken from ChEMBL document CHEMBL3988442, “University of Dundee, Small-Polar-MMV Screening Library” (2021).
For some assays here: Results with a measured potency or affinity are listed apart.

Columns and labels:
Parameters in all cases: scale not given: direction of the effect not stated beside the values
[1] = biological target: Protein translocase subunit SecA (Escherichia coli (strain K12)) (UniProt P10408); assay: Assay to Identify E. coli SecA ATPase Inhibitors; format: functional; settings: 30 µM
Protein translocase subunit SecA (Escherichia coli (strain K12)), sequence (P10408 whole entry): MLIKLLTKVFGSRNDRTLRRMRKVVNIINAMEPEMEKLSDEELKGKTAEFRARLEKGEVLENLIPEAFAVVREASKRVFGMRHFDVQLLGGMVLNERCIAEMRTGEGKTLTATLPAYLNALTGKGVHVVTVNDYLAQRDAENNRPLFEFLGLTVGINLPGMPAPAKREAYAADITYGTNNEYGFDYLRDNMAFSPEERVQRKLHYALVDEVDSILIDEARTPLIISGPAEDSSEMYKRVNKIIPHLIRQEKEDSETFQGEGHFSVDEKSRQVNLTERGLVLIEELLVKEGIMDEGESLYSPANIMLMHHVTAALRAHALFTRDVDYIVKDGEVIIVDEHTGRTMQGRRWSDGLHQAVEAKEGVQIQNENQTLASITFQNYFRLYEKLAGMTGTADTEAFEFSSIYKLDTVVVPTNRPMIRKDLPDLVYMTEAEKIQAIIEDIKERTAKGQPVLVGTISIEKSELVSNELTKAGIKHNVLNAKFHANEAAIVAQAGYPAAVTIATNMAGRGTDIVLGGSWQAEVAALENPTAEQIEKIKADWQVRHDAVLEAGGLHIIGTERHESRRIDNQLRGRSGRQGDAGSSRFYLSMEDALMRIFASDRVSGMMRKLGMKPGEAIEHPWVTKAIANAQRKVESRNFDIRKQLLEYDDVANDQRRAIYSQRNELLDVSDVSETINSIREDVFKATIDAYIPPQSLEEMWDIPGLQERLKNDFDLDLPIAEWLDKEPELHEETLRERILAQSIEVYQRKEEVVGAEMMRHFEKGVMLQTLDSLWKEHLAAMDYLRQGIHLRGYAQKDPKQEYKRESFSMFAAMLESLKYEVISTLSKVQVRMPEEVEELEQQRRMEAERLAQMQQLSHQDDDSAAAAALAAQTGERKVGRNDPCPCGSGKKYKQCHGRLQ

[2] = biological target: T1, Ubiquitin-activating enzyme e1, putative (Leishmania donovani (strain BPK282A1)) (UniProt E9BSI1); assay: Leishmania donovani Ubiquitin Activating Enzyme (LdE1); format: functional; settings: 30 µM
T1 sequence (whole entry): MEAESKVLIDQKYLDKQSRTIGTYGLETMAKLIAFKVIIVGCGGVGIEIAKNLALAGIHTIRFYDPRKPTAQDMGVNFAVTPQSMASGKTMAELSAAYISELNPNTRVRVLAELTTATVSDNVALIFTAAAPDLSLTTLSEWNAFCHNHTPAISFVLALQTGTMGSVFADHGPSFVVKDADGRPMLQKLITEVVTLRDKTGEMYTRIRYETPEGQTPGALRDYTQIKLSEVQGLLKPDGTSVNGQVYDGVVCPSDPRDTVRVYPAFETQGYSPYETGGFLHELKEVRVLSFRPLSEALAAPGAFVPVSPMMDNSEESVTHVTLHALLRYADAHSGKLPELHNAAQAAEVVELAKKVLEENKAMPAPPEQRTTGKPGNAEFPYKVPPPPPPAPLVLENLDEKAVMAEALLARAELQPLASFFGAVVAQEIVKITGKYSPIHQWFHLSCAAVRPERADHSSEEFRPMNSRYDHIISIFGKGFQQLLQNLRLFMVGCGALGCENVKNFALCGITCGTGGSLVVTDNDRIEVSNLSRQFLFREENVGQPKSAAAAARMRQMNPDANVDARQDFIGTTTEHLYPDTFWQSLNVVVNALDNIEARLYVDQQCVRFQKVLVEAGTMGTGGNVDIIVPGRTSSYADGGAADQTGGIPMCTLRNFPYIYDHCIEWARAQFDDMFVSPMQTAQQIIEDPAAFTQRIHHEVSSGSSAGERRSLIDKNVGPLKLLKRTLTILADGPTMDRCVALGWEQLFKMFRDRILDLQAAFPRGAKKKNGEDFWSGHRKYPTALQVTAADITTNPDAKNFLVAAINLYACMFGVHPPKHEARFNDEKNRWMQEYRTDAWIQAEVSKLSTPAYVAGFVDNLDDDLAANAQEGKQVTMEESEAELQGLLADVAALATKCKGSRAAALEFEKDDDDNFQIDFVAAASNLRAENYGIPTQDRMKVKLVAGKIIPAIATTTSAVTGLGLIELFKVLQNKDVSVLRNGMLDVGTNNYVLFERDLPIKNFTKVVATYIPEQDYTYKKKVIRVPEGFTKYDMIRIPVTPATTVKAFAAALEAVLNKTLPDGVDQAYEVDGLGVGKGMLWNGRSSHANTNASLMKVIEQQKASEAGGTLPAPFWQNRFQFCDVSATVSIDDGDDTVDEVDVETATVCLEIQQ

[3] = biological target: AMP-activated protein kinase, AMPK (Homo sapiens) (UniProt P54646+O43741+P54619+Q9UGJ0+Q9Y478+Q13131+Q9UGI9); assay: AMP-dependent Kinase enzyme assay. An in vitro enzyme assay that detects ADP turnover that is directly proportional to AMPK activity. This uses naive AMPK that is activated during the assay with MK-8722; format: functional; settings: 30 µM
[4] = biological target: Sialic acid-binding Ig-like lectin 9 (Homo sapiens) (UniProt Q9Y336); assay: Hs-Siglec9 ALPHAscreen SOP 20170721; settings: 10 µM
Sialic acid-binding Ig-like lectin 9 (Homo sapiens), sequence (Q9Y336 whole entry): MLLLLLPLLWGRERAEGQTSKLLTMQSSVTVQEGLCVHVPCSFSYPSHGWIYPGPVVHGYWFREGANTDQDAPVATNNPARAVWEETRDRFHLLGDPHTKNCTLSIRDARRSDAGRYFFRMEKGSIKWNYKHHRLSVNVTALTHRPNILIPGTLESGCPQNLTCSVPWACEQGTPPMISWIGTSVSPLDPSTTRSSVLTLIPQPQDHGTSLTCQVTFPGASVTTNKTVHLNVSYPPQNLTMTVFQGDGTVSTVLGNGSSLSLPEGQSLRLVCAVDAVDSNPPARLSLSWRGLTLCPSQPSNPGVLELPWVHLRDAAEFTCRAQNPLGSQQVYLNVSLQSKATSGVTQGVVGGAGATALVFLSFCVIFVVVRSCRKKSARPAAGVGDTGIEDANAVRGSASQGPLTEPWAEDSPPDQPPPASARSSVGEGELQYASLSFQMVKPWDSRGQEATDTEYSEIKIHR

[5] = test system: Trypanosoma cruzi; assay: Trypanosoma cruzi phosphomannomutase and mannose-1-phosphate guanylyltransferase assay; format: functional; settings: 10 µM
[6] = biological target: T2, Arginase-2, mitochondrial (Homo sapiens) (UniProt P78540); assay: in vitro enzyme assay to detect the production of urea directly proportional to the activity of Arginase II; format: functional; settings: 33.3 µM; also: in the data most compounds retested in dose-response had high values
T2 sequence (whole entry): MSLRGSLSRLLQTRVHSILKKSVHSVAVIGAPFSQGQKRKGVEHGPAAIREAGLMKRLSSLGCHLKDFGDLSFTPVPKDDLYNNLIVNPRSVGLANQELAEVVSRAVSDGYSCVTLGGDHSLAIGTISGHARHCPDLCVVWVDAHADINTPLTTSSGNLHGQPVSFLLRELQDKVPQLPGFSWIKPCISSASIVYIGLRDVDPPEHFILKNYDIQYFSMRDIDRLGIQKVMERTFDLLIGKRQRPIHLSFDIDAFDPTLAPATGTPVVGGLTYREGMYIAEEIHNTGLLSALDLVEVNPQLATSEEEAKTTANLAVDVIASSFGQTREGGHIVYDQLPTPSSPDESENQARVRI

[7] = biological target: T3, Proteasome subunit beta (Trypanosoma cruzi) (UniProt O96673); assay: Trypanosoma cruzi proteasome chymotrypsin-like activity (TcProtChymo) assay.; also: in the data most compounds retested in dose-response had high values; format: functional; settings: 9.37 µM
T3 sequence (whole entry): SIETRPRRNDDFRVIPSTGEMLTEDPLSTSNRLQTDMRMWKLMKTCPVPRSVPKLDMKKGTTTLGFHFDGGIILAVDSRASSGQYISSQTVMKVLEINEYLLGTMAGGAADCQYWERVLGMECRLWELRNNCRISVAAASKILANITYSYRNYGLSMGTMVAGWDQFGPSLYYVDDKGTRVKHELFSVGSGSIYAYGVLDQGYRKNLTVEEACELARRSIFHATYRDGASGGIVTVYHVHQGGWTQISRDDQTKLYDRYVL

[8] = species on record: Homo sapiens; assay: To identify inhibition of the IFN signalling (Jak-Stat) pathway via expression of an eGFP reporter gene under the control of an IFN-stimulated response element (ISRE) containing MxA promoter.; format: functional; settings: 30 µM
[9] = biological target: T4, Tyrosyl-tRNA synthetase, putative (Trypanosoma cruzi (strain CL Brener)) (UniProt Q4DSP6); assay: Trypanosoma cruzi tyrosyl tRNA synthetase (TcYRS) _High Tyrosine SOP; format: functional; settings: 30 µM; also: in the data most compounds retested in dose-response had high values
T4 sequence (whole entry): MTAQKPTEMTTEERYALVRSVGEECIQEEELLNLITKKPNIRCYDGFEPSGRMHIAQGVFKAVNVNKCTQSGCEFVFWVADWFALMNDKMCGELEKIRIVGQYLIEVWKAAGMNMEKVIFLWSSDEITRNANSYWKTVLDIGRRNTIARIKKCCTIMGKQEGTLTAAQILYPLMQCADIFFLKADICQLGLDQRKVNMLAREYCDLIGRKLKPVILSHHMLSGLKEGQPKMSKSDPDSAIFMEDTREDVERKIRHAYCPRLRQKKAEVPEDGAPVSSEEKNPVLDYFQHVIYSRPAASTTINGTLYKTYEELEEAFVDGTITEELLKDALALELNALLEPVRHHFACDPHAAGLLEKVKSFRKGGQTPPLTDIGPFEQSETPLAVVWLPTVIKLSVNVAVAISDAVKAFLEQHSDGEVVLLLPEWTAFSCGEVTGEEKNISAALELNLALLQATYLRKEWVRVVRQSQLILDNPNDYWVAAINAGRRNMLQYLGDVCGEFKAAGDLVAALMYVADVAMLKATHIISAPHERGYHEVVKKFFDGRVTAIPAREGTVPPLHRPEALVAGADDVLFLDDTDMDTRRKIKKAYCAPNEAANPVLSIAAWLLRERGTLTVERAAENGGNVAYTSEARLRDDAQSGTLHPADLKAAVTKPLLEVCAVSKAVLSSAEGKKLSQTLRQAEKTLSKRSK

[10] = biological target: T4, Tyrosyl-tRNA synthetase, putative (Trypanosoma cruzi (strain CL Brener)); assay: Trypanosoma cruzi tyrosyl tRNA synthetase (TcYRS) SOP; format: functional; settings: 30 µM
[11] = biological target: Chromo domain-containing protein 1 (Saccharomyces cerevisiae (strain ATCC 204508 / S288c) (Baker's yeast)) (UniProt P32657); assay: ScCHD-1 Enzyme Inhibition Assay; format: functional; settings: 30 µM; also: in the data most compounds retested in dose-response had high values
Chromo domain-containing protein 1 (Saccharomyces cerevisiae (strain ATCC 204508 / S288c) (Baker's yeast)), sequence (P32657 whole entry, the tested form may be a part): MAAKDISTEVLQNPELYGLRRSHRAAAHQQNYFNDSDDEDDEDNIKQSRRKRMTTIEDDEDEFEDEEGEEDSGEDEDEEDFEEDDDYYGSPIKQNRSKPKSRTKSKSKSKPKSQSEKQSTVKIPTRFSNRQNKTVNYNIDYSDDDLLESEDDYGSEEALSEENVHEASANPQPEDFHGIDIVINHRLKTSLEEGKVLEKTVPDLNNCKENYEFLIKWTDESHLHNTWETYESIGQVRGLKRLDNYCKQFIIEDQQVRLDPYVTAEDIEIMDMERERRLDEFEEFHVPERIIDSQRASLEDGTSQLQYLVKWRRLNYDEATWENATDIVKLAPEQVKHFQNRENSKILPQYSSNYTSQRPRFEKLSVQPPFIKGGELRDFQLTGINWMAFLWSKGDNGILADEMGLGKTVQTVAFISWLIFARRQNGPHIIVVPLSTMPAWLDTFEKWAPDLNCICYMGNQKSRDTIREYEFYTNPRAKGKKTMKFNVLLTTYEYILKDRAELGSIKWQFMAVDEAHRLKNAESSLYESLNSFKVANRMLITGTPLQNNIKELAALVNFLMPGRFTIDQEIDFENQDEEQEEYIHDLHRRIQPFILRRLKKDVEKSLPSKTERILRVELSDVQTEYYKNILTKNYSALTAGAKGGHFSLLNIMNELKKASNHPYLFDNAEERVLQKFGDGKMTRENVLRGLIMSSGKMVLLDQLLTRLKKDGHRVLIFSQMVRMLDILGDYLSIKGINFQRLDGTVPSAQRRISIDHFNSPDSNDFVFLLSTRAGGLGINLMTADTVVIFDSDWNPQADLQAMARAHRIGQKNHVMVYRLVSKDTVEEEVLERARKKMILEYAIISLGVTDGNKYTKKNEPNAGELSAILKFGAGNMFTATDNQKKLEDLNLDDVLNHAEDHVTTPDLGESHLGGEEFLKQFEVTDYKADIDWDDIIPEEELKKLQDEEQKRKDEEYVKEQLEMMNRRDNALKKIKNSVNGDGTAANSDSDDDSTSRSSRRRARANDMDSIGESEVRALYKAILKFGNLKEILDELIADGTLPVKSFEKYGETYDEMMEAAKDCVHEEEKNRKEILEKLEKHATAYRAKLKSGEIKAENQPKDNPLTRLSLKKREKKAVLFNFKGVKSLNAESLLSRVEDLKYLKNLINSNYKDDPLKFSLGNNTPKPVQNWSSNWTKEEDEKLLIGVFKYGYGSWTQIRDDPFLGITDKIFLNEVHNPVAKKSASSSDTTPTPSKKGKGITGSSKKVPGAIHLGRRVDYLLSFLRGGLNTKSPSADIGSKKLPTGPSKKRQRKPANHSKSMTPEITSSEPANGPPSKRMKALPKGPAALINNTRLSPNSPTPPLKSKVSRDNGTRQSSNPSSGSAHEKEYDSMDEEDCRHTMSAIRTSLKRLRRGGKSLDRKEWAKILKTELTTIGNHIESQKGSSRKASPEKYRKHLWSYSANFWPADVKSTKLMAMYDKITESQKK

| Structure (SMILES) | Percent Effect [1] | Percent Effect [2] | Percent Effect [3] | Percent Effect [4] | Percent Effect [5] | Percent Effect [6] | Percent Effect [7] | Percent Effect [8] | Percent Effect [9] | Percent Effect [10] | Percent Effect [11] |
| --- | --- | --- | --- | --- | --- | --- | --- | --- | --- | --- | --- |
| CCc1nc(CN2CCCN(c3nccs3)CC2)no1 | -2.88% | 15.6% | -3.3% | -7.59% | -3.93% | 1.78% | 12.5% | 26.3% | 3.88% | 9.76% | -8.02% |
| CS(=O)(=O)NC[C@]12COC[C@H]1CN(C(=O)C1CCCCC1)C2 | -1.23% | 0% | 2.98% | -0.175% | -1.47% | 14.3% | 17.7% | -0.518% | -20.5% | -25.6% | 3.02% |
| CN(Cc1ccc(C#N)cc1)Cc1noc(C(C)(C)C)n1 | -3.57% | 0% | -1.73% | 0.255% | -0.885% | 2.76% | 3% | 8.86% | -1.07% | -1.24% | 2.69% |
| COc1ccc(NC(=O)NC(C)c2nc[nH]n2)cc1 (configuration not stated) | -1.78% | 8.11% | -0.122% | 9.35% | 3.03% | 19.6% | 17.9% | -13.4% | 0% | 11.1% | -3.04% |
| CN(C)CC1CN(CCOc2cccc(C#N)c2)CCO1 (configuration not stated) | -2.7% | -5.26% | -2.16% | -5.38% | -4.95% | 5.75% | -8.71% | -3.58% | 1.48% | 3.7% | 4.04% |
| COCCNC(=O)CCc1c(C)nn(-c2nc(C)c(C)c(=O)[nH]2)c1C | 0.376% | 7.79% | -3.21% | -3.83% | -7% | 23.9% | 8.01% | 4.73% | 8.47% | 14.1% | -7.76% |
| O=C(NCC1CCOCC1)[C@@H]1C[C@@H]2CCN(Cc3ccco3)C[C@H]2O1 | -0.876% | 5.33% | -1.12% | 6.61% | -5.02% | -54.7% | 10.1% | -10.2% | 2.08% | 7.5% | -6.48% |
| O=C(NC1CCCC1)[C@@H]1CN(Cc2nccs2)C[C@H]2OCC[C@H]21 | -5.51% | 2.67% | -3.12% | -3.59% | -1.77% | 1.63% | -3.26% | 21.4% | 3.19% | -3.85% | 7.18% |
| COCCN1CCC(NC(=O)C2(c3cc(C)cc(C)c3)CC2)CC1 | -5.08% | 0% | -4.53% | -1.6% | -1.59% | 0.719% | -1.95% | -10.6% | 1.48% | -1.24% | 6.15% |
| COc1ccc(NC(=O)C2CCOC2)c(N2CCN(C(C)=O)CC2)n1 (configuration not stated) | -2.36% | 2.7% | -66.2% | 2.08% | -0.391% | 2.5% | 19.7% | 2.27% | 8.91% | 11% | -5.79% |
| O=C(NCCNC(=O)N1CCC(c2ccccc2)C1)C1CC1 (configuration not stated) | -2.18% | 18.9% | -5.02% | 22% | 4.44% | 2.38% | 15.5% | 8.1% | 2.65% | 14.6% | -0.679% |
| Cc1cc(NC(=O)CN2CCN(c3nccs3)C(C)C2)n(C)n1 (configuration not stated) | -1.17% | -2.7% | -3.28% | 12% | 0.279% | 0.924% | 4.49% | -4.36% | 1.98% | 3.66% | 10.5% |
| Cc1nc(CNC(=O)NCC(O)c2ccc(F)c(F)c2)cs1 (configuration not stated) | -1.38% | 10.8% | 1.17% | -3.81% | 3.25% | -3.51% | 16.3% | 23.3% | 7.92% | 18.3% | -5.03% |
| Cc1nn(C)c(Cl)c1CNCc1cccnc1N1CCOCC1 | -8.75% | 21.1% | -0.469% | -3.82% | 0.682% | -3.55% | 21% | 3.88% | 9.57% | 18.2% | -6.81% |
| O=C(c1ccsc1)N1CCc2c(CNc3ncccn3)n[nH]c2C1 | -4.87% | 10.7% | 4.32% | 1.51% | 6.95% | -44.6% | 1.88% | 9.05% | -1.04% | 7.5% | -6.05% |
| COc1cccc(CCC(=O)N2CCCCC2Cn2cccn2)c1 (configuration not stated) | -4.9% | 7.79% | 6.53% | 2.3% | 1.47% | 1.9% | 3.31% | 9.7% | 0.952% | 2.35% | -13.2% |
| CC(=O)NCCN1CCC(c2cccs2)CC1 | -3.79% | 5.48% | 4.81% | 1.43% | 6.27% | -1.36% | 17.9% | 3.79% | 2.15% | 10% | -6.86% |
| C[S+]([O-])CCCNC(=O)c1cc(Br)c2c(c1)OCCO2 (configuration not stated) | -5.04% | 10.7% | -5.08% | 28.9% | 5.55% | 48.4% | 2.62% | 8.03% | 2.73% | 13.6% | -7.44% |
| Cn1cnnc1C1CCCN(C(=O)Cc2ccc3c(c2)OCCO3)C1 (configuration not stated) | -1.87% | 13% | -0.424% | -2.52% | 3.82% | -1.05% | 13.7% | 13.2% | 7.62% | 18.8% | -15.4% |
| O=C(CCNC(=O)C1CCCC1)NCc1cccnc1-n1cncn1 | -4.32% | 15.8% | -2.4% | 3.19% | -1.21% | -2.88% | 9.56% | -0.451% | 14.3% | 25.9% | -0.359% |
| Oc1nc(N2CCOCC2)nc2c1CCN(Cc1cccnc1)CC2 | -4.93% | 6.76% | 7.05% | 1.25% | -1.98% | -3.48% | 5.15% | 3.87% | 4.3% | 11.7% | -8.38% |
| CCCNC(=O)CN1CCN(Cc2csc(C(C)(C)C)n2)CC1 | -7.74% | 2.53% | -2.27% | 0.111% | -4.63% | -1.14% | -7.62% | 20.3% | 2.46% | -3.8% | -1.83% |
